# Source: PubChem BioAssay
# Dicer processing = inhibitors of human Dicer processing of pre-microRNA | Q9UPY3 | cat-ELCCA pre-miR-21 Dicer processing, chemiluminescence; hits give high values | z-score at 25 µM | hit rate 6% among 47,000; in the data active means z-score above about 3, passing the limit was not always enough;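 further: plate controls were vehicle for no effect and no enzyme for full effect; higher signal means more uncleaved substrate so more Dicer inhibition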
# * hit, by the source's call; ! = a repeat was not active. This is one part of a sample in which hits are shown more often than they occur.
SMILES,Dicer processing
Cc1cc(C)nc(SCc2ccccc2)n1,-0.98
Oc1cccc(Nc2nc(-c3cccnc3)cs2)c1,-0.29
Cc1ccc(C2Nn3c(C)nnc3SC2C(=O)Nc2ccc(C)cc2Br)cc1 (configuration not stated),0.22
Nc1ccc(-c2nc3ccccc3[nH]2)cc1,-0.71
Cc1cc(C)nc(SCC(=O)Nc2ncccn2)n1,1.11
Cc1ccc2nc(Nc3nc(C)c4ccccc4n3)[nH]c(=O)c2c1,-0.36
COc1ccc(C(=O)c2coc3ccc(O)cc23)cc1,5.36*
O=C1/C(=C\c2ccccc2)N=C2SCCCCN12,1.39
CNC(=O)C(Cc1ccccc1)NC(=O)OC(C)(C)C (configuration not stated),0.92
COc1cc(C2Nc3c(C)cccc3-c3cc(C)nn32)ccc1O (configuration not stated),0.04
Cc1cc(C)c(S(=O)(=O)Nc2ccc(O)c(Sc3ncn[nH]3)c2)cc1C,7.3*
O=C(N1CCc2ccccc21)N1c2ccccc2Sc2ccccc21,-0.51
Oc1ccccc1-c1nc(/C=C/c2ccccc2Cl)no1,12.9
COc1ccc(OC2C(=O)N(Cc3ccc4c(c3)OCO4)C2c2cccs2)cc1 (configuration not stated),0.58
CCOC(=O)Cc1nn(CC#N)c(=O)c2ccccc12,0.05
O=C1CC2C3C=C(Br)C4C3CC2C14 (configuration not stated),-1.18
NC(=O)C1CCN(C(=O)CN2CCN(Cc3ccc4c(c3)OCO4)CC2)CC1,-1.13
Cc1ccc(C)c(Nc2n[nH]c(=S)s2)c1,4.61*
CCCCCOC(=O)c1c(C)oc2ccc(NS(=O)(=O)c3cccs3)cc12,-1.68
C=CCOc1ccc(C2C3=C(CC(C)(C)CC3=O)Nc3[nH]c(=O)[nH]c(=O)c32)cc1OC (configuration not stated),2.32
C=CCn1nc2sc3ccccc3n2c(=O)c1=O,1.15
CCOc1ncnc2sc3c(c12)CCCC3,-2.05
CNS(=O)(=O)c1cc(-c2nnc(Nc3ccc4c(c3)OCO4)c3ccccc23)ccc1C,4.83*
COc1ccc(C2CC(c3ccc(Br)cc3)=NN2C(=O)CCCC(=O)O)cc1OC (configuration not stated),0.45
COc1ccc(OC(=O)c2cc3ccccc3o2)cc1,4.74*
SMILES,Dicer processing
CC1=C(C(=O)OCC2CCCO2)C(c2ccccc2F)C2=C(CC(C)(C)CC2=O)N1 (configuration not stated),4.67*
CC1CN(c2nc3ccccc3nc2SCC(=O)NC2CCCCC2)CC(C)O1 (configuration not stated),1.73
COc1ccc(NC(=O)CSc2nnc(C)n2-c2ccc(OCc3ccccc3)cc2)cc1,-0.49
Nc1nc(SCC(=O)c2ccc(Cl)cc2)nc2sc3c(c12)CCCCC3,-1.4
CCC(=O)N1c2ccccc2NC2=C(C(=O)CC(C)(C)C2)C1c1ccc(-c2cccc(C(=O)O)c2)o1 (configuration not stated),-0.37
O=C(Nc1cncc(C#Cc2ccccc2)c1)N1CCCCC1,56.8
NC(=O)c1sc(-c2ccc(Cl)cc2)cc1N1C(=O)c2cccc3cc([N+](=O)[O-])cc(c23)C1=O,1.1
CCOC(=O)N1c2ccccc2Sc2ccccc21,0.27
COCCOC(=O)C1=C(C)Nc2nc3ccccc3n2C1c1sccc1C (configuration not stated),-0.8
Cc1ccc(NC(c2ccccn2)c2ccc3cccnc3c2O)c(C)c1 (configuration not stated),-1.18
COc1ccc(S(=O)(=O)N2CCCN(S(=O)(=O)c3ccc(OC)cc3C)CC2)c(C)c1,3.05*
CS(=O)(=O)c1ccc2nc(NC(=O)CCCC(=O)O)sc2c1,0.15
CCc1cccc(CC)c1Nc1nc2ccc(C(C)C)cc2s1,2.42
N#CCSC1=CC(=O)CC(c2ccccc2)S1 (configuration not stated),-3.12
CCCn1c(=O)c2oc(C)cc2n(-c2ccccc2C)c1=O,-0.63
Cc1cc(C)c2[nH]c(C)c(CN3CCN(C)CC3)c(=O)c2c1,1.2
CSC(=CC(=O)c1ccc(Cl)cc1)SC,-0.68
O=S(=O)(c1ccccc1)N1CCN(Cc2ccc3c(c2)OCO3)CC1,8.02
Cc1ccc(SCc2cc(=O)[nH]c(Nc3nc(C)c4cccc(C)c4n3)n2)cc1,1.82
COC(=O)C1=C(C)NC2=C(C(=O)CC(C)(C)C2)C1c1ccc(F)c(F)c1 (configuration not stated),0.73
COc1ccc(-n2nnnc2/C=C/N(C)c2ccccc2)cc1,2.86
CCOc1ccc(NC2CC(=O)N(c3ccc(OCC)cc3)C2=O)cc1 (configuration not stated),0.01
C=CCn1c2ccccc2c2nnc(SCC(=O)Nc3nc(C)c(C(=O)OCC)s3)nc21,4.89*
COc1ccc(/C(O)=C2\C(=O)C(=O)N(c3nnc(C)s3)C2c2cccc(Oc3ccccc3)c2)cc1 (configuration not stated),1.06
N#Cc1c2c(c(NCCCN3CCOCC3)n3c1nc1ccccc13)CCCC2,69.2
SMILES,Dicer processing
COc1cccc2c1OC(c1cccc(OC)c1OC)N1N=C(c3ccccc3O)CC21 (configuration not stated),2.13
COc1ccc(O)c(C2=NN3C(C2)c2cccc(OC)c2OC3c2ccccc2F)c1 (configuration not stated),0.02
CCCc1nc(SC)[nH]c(=O)c1Cc1c(Cl)cccc1Cl,2.41
CCn1c[n+](CC(O)COc2ccccc2OC)c2ccccc21 (configuration not stated),7.69*
O=C1/C(=C/c2ccc(Cl)cc2)N=C(c2ccccc2)N1c1ccc(F)cc1,7.9*
COc1ccc2[nH]c(C(=O)O)cc2c1,0.75
COc1ccc(-c2nc(-c3ccccc3)no2)cc1OC,-0.64
Cc1cc(C)n2c(SCc3ccc(Br)cc3)nnc2n1,1.29
CCCCNc1nc(CCCC)c2c(c1C#N)CC(C)(C)OC2,1.2
CC(CCc1ccc(O)cc1)NCCc1ccc(O)c(O)c1 (configuration not stated),6.96*!
Cn1c(N)c(Sc2nnnn2-c2ccccc2)c(=O)[nH]c1=O,-0.62
Cc1cc(=O)[nH]n(-c2ccccc2)c1=O,1.96
O=S(=O)(NNc1nccc(-c2cccnc2)n1)c1ccccc1Cl,10.2
Oc1ccccc1C1CCCCC1c1ccccc1 (configuration not stated),4.67*
CN1C(=O)c2cccc3c(S(=O)(=O)NC(Cc4c[nH]c5ccccc45)C(=O)O)ccc1c23 (configuration not stated),-0.66
CC(=O)CSc1n[nH]c(CN2c3ccccc3Sc3ccccc32)n1,3.5*
Cc1nc2ccccn2c1-c1csc(Nc2ccccn2)n1,9.08
CC(C)(C)c1ccc(-c2nnc(NC(=O)C(Cl)Cl)s2)cc1,-0.6
CCOc1cc(C(Nc2ccccn2)c2ccc3ccc(C)nc3c2O)ccc1OC (configuration not stated),0.5
O=C1CC(c2ccccc2F)c2c(n[nH]c2-c2ccc(Cl)cc2)N1 (configuration not stated),-0.71
CCOC(=O)c1cnn2c(C(F)F)cc(-c3ccc(C)cc3)nc12,3.53*
Nc1nc(SCc2cnc(-c3ccccc3)o2)nc2nc[nH]c12,0.83
CC1(C)CC(=O)c2cc(NC(=O)c3ccc(Cl)cc3)c(=O)oc2C1,-0.71
C=CCNc1nccc(C(F)(F)F)n1,-0.46
Cc1oc2ccc(OC(=O)N3CCOCC3)cc2c1C(=O)OC(C)C,-0.19
SMILES,Dicer processing
CN(/N=C/Cc1nnnn1-c1ccc(Cl)cc1)c1ccccc1,-1.15
C#CCSc1nnc2[nH]c(=O)cc(N)n12,2.7
CC(C)(CC(=O)O)CC(=O)N1CCCN(c2c(Cl)cncc2Cl)CC1,1.92
COc1ccc(S(=O)(=O)Nc2cc(OC)c(Cl)cc2OC)cc1,1.34
CCOC(=O)c1cc2ccccc2[nH]1,-0.56
O=C(NC(=O)C1CCCCC1)c1ccccc1O,-1.77
CC1CC(=O)C2=C(C1)Nc1nc3ccccc3n1C2c1cccs1 (configuration not stated),1.15
CCOC(=O)c1sc(-c2ccc(C(F)(F)F)cc2)nc1O,-0.27
COc1ccc(Br)cc1C1C(C#N)=C(N)Oc2cc(O)ccc21 (configuration not stated),0.58
CC(=O)[C@H]1CC[C@H]2[C@@H]3C=CC4=CC(=O)CC[C@@]4(C)[C@@H]3CC[C@]12C,-1.76
CC(C)c1cccc2c1OC(C(C)C)C(=O)N2 (configuration not stated),0.36
O=C(CSc1nc2ccccc2nc1N1CCCC1)N1CCN(C2CCCCC2)CC1,3.01*
